NS1 inh: influenza NS1 inhibition; AID 2326; Potency, µM (titrated, usually from 46.1 µM); 270,000 tested, 0.4% active; calls by dose curve; also: actives are rising curves; nearly all actives have a fitted effect of over 50% in size
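Growth recovery, yeast-based: influenza A NS1 expressed in S. cerevisiae causes slow growth, and suppressors are detected by OD600. The parent strain without NS1 is used as positive control.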
Pf growth 48h: P. falciparum growth inhibition at 48 hours (one generation). 310,000 tested, 5.9% active. Potency, µM (titrated, usually from 28.7 µM), most hits filed as inhibitors. P. falciparum luciferase growth in erythrocytes, 48 h
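Read-out is firefly luciferase luminescence from an integrated reporter in P. falciparum, so falling signal marks reduced parasite growth. Infected erythrocytes were at 2% hematocrit and 0.1% parasitemia (final) in Albumax-supplemented RPMI 1640.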
Cycloheximide cs: counter-screen for Shiga toxin inhibitors: cycloheximide protein synthesis inhibition | max response, % | 300,000 tested, 12% active | cell reporter, cycloheximide protein synthesis inhibition counterscreen; in the data active = max response mostly above about 13%, no sharp cut-off; inactive = mostly below about 14%; also: read at 38.3 µM for the half of the compounds with a filed dose
Pf growth 96h: inhibits malaria parasite growth, 96 h. P. falciparum luciferase reporter growth, 96 h. AID 504834. 320,000 tested, 6.9% active. Potency, µM (doses to about 28.7 µM), usual class: inhibitors
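Luminescence readout: decreased luciferase signal marks inhibited growth of reporter-expressing P. falciparum in infected red cells (2% hematocrit, 0.05% parasitemia final), exposed to compound two generations (96 h, 37 C, 5% CO2).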
Shiga inhibitor: inhibitors of Shiga toxin in Vero cells. Vero cells, Shiga toxin protein synthesis inhibition reporter. inhibition, % at 38.7 µM. 290,000 tested, 9.2% active. AID 2315; in the data active = inhibition mostly above about 28%, no sharp cut-off; inactive = mostly below about 43%
Hits are given with their value; - = inactive; ? = inconclusive; . = not tested or not shown; [ ] = dose if it differs, or a comment. An excerpt weighted towards active compounds, which were near 21% of everything screened. Unless noted, calls follow the shape of the dose curve; as a rule, active = well fitted inhibition curve with a large enough effect; inconclusive = small, poorly fitted or top-dose-only effect, or another doubt; inactive = no such curve, though single readings can be large or run the other way.

SMILES	NS1 inh	Pf growth 48h	Cycloheximide cs	Pf growth 96h	Shiga inhibitor
O=C(Nc1nccs1)c1cccc(NC(=O)C(F)(F)F)c1	-	-	17.9	-	73.5
COc1ccc(S(=O)(=O)NN(C)C(=O)c2nn(-c3ccccc3)ccc2=O)cc1	-	?	-	5.9µM	-
COc1ccccc1/C=C/C(=O)c1ccccc1	-	-	55	-	69
CCOc1ccc(-c2csc(NNC3=NCCCCC3)n2)cc1	.	-	16.4	-	-
Cc1ccccc1-c1ccnc2[nH]n(-c3ccccc3)c(=O)c12	-	-[0.00184 µM]	-	-	-
COc1ccc(-c2cc(=Nc3ccc(C)cc3)c3ccccc3o2)cc1	-	?	-	6.57µM	-
CC(C)(C)n1ncc2c(=O)n(Cc3ccccc3Br)cnc21	.	2.9µM	.	?	.
O=C(NCc1ccco1)c1cnn2cccnc12	-	-	-	-	-
COc1ccc([C@]23Cc4cc(C#N)ccc4C(O2)c2c(c4ccc(OC)cc4oc2=O)O3)cc1	-	?	-	?	-
O=[N+]([O-])c1ccc(C(O)CN2CCN(Cc3ccccc3)CC2)cc1 (stereo unspecified)	-	?	-	?	-
Cc1ccc(C)c(N=Cc2c(O)c3ccccc3oc2=O)c1	-	-	-	-	.
COc1ccc(CCNC(=O)C(=O)NCCC2CCCCN2S(=O)(=O)c2ccccc2)cc1 (stereo unspecified)	.	14.7µM	.	-	.
CC(=O)Nc1cccc(Oc2ccc(-c3noc(C)n3)cc2)c1	-	-	44.1	-	79.3
Cc1cc[c]([Sb]2[O]C([C@H](O)[C@H](O)C(=O)O)[C@@H](CO)[O]2)cc1 (stereo partly specified)	-	.	.	.	.
COc1ccc(NS(=O)(=O)c2ccc(S(=O)(=O)N3CCCC3)cc2)cc1Cl	-	.	-	-	-
CCOc1ccccc1/C=C/C(=O)c1ccc(Cl)cc1	-	-	15	-	-
O=C(O)[C@@H]1[C@@H](C(=O)O)[C@@]23CCCC2=C2CC[C@@]3(C(=O)O)[C@@]3(C(=O)O)C[C@@]213	-	.	.	.	.
Cn1nc(C(=O)Nc2nc(-c3ccccn3)cs2)c2ccccc2c1=O	.	4.1µM	.	3.3µM	.
COc1ccc(Cn2nnnc2CN2CCOCC2)cc1	-	-	-	13µM	-
O=C(CN1C(=O)/C(=C/c2ccco2)SC1=S)Nc1ccc(O)c(C(=O)O)c1	-	-	-	15µM	-
CCc1c(C(=O)NNC(=S)Nc2ccc(S(=O)(=O)Nc3ncccn3)cc2)csc1C	-	-	-	?	-
C(=C/c1ccccc1)/CN1CCN(C(c2ccccc2)c2ccccc2)CC1	.	?	.	7.21µM	.
COCCNC(=S)NCCc1ccc(Cl)cc1Cl	.	-	-	-	-
Cc1cc(C)c2sc(N(CCCN(C)C)C(=O)c3ccc(Br)s3)nc2c1	.	?	-	?	-
CN(C)/C=C1/C=C(C=O)OC1=O	-	-	-	-	-
SMILES	NS1 inh	Pf growth 48h	Cycloheximide cs	Pf growth 96h	Shiga inhibitor
COc1ccc(O[C@H]2C=C[C@@H](c3ccccc3)O[C@@H]2COC(=O)CC/C(C)=N/O[C@H](C)c2cn([C@@H]3COC[C@H]3O)nn2)cc1	-	14.7µM	-	?	-
COc1cc([C@@H]2CC=C(C(=O)O)[C@H](c3ccc(F)cc3)N2S(=O)(=O)c2ccc(C)cc2)cc(OC)c1OC	.	3.3µM	.	1.9µM	.
CC1=NN(C(=O)c2c(Br)c(C)nn2C)C(O)(C(F)(F)F)C1 (stereo unspecified)	-	-	-	-	-
COc1ccc(NC(=O)CCCN2C(=O)/C(=C\c3ccco3)SC2=S)cc1	-	-	-	5.2µM	-
CN1CCN(c2ccccc2NC(=O)c2ccccc2F)CC1	-	-	-	?	-
COc1ccc([C@@H]2CC=C(C(=O)O)[C@H](c3ccc(F)cc3)N2S(=O)(=O)c2ccc(C)cc2)cc1OC	.	?	.	10µM	.
Cc1cc(C)c(C(=O)Cn2nc(C)c([N+](=O)[O-])c2C)cc1C	.	-	-	-	-
CC(NC(=O)CCl)c1ccccc1Br (stereo unspecified)	-	1.5µM	-	1.5µM	-
COc1ccc(/C=C2\SC(=O)N(CCc3nnc(N)s3)C2=O)cc1	-	-	53.2	-	103.6
O=C(Cc1ccsc1)NNC(=O)c1cccc(Cl)c1	-	-	-	-	-
Cn1cnc([N+](=O)[O-])c1Oc1ccc2ccccc2c1	-	-	-	-	-
CC1CCC/C(=N\NC(=O)c2ccncc2)C1 (stereo unspecified)	-	-	-	-	-
CCOC(CCn1c(SCC(=O)Nc2cc(C)on2)nc2ccccc2c1=O)OCC	.	-	-	-	-
COc1ccc(OCCC(=O)NC2CCCCC2)cc1	.	-	-	-	-
CCC(=O)OC1C(N(C)C)CC(C)O[C@H]1O[C@H]1[C@H](C)[C@@H](O[C@H]2CC(OC)[C@@H](O)C(C)O2)[C@H](C)C(=O)O[C@@H](CC)[C@](C)(O)[C@@H](O)[C@H](C)C(=O)[C@@H](C)C[C@]1(C)O (stereo partly specified)	.	-	.	7.6µM	.
CCOC(=O)N1CCN(c2nc3ccc(C(=O)c4ccccc4)cc3n3cnnc23)CC1	-	?	-	?	-
CN(C)CCN(C(=O)c1cccs1)c1nc2cc3c(cc2s1)OCCO3	-	-	51	-	-
COCCn1c(SCC(=O)Nc2cccc(NC(C)=O)c2)nc2c([nH]c3ccccc32)c1=O	-	-	-	-	-
COc1ccc(-c2onc(C)c2-c2cnn(-c3ccccc3)c2)c(O)c1	.	12µM	-	-	-
CCO/C(C)=N/n1c2nc3ccccc3nc2c2c(=O)n(CC(C)C)c(C)nc21	-	2.94µM	-	2.33µM	-
CCCS(=O)(=O)n1nc(-c2ccc(Br)cc2)cc1N	-	-	-	-	-
COc1ccc(CCNC(=O)c2nn(C)c3c2CS(=O)(=O)c2ccccc2-3)cc1OC	-	-	-	-	-
Cc1ccc(NC(=S)NC2CCSc3ccccc32)cc1C (stereo unspecified)	-	?	-	?	-
CCc1nnc(SCC(=O)Nc2ccc3c(c2)OCO3)n1CC	-	-	-	?	-
CCN(CC)c1nc2cc(C)ccc2cc1/C=C(\C#N)C(N)=O	-	?	-	-	-
SMILES	NS1 inh	Pf growth 48h	Cycloheximide cs	Pf growth 96h	Shiga inhibitor
COC(=O)c1ccc(OCC(=O)NC2CCCCCC2)cc1	-	-	-	?	39
COc1ccc(C(=O)c2ccc([N+](=O)[O-])cc2Cl)cc1	-	-	-	-	-
CC(=O)N1CCOc2ccc(S(=O)(=O)Nc3cccc(C)n3)cc21	-	-	-	?	-
COc1ccccc1/C=C/C(=O)c1ccc(NC(C)=O)cc1	-	-	21	-	-
COc1ccc(OCC(=O)N2N=C(C)CC2(O)C(F)(F)F)cc1 (stereo unspecified)	.	-	-	?	-
CSC1=NCCN1C(=O)C12CC3CC(CC(C3)C1)C2	.	9.28µM	-	?	-
COc1ccc(-n2ccc(=O)c(C(=O)O)n2)cc1	-	-	-	-	-
Cc1cccc(-c2nc(CN3CCN(C(=O)C4CCCO4)CC3)cs2)c1 (stereo unspecified)	-	-	7.6	-	-
